We go through one sequence from article PMC7862700, “An all-to-all approach to the identification of sequence-specific readers for epigenetic DNA modifications on cytosine”.

Assay in all cases: DAPPL (digital affinity profiling via proximity ligation, sequencing); 10 mM Tris-HCl pH 7.5, 50 mM NaCl, 1 mM DTT, 4% glycerol, room temperature, 30 min; GST-TFs on glutathione beads, 16-mer random dsDNA library, 0.1% formaldehyde crosslink after washing; high values mean tight binding
One assay addresses T1, FEV (Homo sapiens, UniProt Q99581 1-238).
T1 sequence: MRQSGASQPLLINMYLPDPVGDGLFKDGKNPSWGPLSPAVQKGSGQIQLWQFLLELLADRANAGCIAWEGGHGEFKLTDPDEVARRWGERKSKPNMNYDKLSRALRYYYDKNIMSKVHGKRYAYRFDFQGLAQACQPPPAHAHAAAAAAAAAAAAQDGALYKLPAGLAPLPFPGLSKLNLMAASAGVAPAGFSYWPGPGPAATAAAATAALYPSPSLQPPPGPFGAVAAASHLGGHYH
Particulars: protein: recombinant; tags: N-terminal GST; dsDNA, one strand shown. An outline of the steps: (§1)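 Pools were built from human transcription factors expressed in yeast as GST fusions, captured on glutathione beads and DNA-barcoded, along with a tag-only sample. Incubation with 200 nmole of a 16-mer random double-stranded DNA library lasted 30 min at room temperature in Tris/NaCl/DTT/glycerol buffer, and was followed by washing, 0.1% formaldehyde crosslinking, proximity ligation, PCR amplification and Illumina NextSeq500 sequencing. Binding signal is the quotient of each hexamer's read frequency for a factor and its frequency for the tag-only sample.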

The target in a further assay is ETV5 (Homo sapiens, UniProt P41161 1-510). Particulars: protein: recombinant; tags: N-terminal GST; dsDNA, one strand shown. An outline of the steps:
as §1

For the next assay, the target named is HSF1 (Homo sapiens, UniProt Q00613 1-529). Particulars: protein: recombinant; tags: N-terminal GST; chain copies: 3; dsDNA, one strand shown. An outline of the steps:
as §1

A further assay concerns the target T2, SPIC (Homo sapiens, UniProt Q8N5J4 1-248).
T2 sequence: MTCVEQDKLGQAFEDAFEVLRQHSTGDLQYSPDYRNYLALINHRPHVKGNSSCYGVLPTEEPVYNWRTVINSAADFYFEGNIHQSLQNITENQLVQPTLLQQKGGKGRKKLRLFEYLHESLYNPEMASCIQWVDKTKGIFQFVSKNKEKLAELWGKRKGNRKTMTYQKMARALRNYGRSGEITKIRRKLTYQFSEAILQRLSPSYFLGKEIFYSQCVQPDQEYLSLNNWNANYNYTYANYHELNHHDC
As to conditions: protein: recombinant; tags: N-terminal GST; dsDNA, one strand shown. The method in brief: as §1

Another assay deals with ELF4 (Homo sapiens, UniProt Q99607 1-663). Particulars: protein: recombinant; tags: N-terminal GST; dsDNA, one strand shown. The method in brief:
as §1

The target in another assay is T3, ELK4 (Homo sapiens, UniProt P28324-2 1-405).
T3 sequence: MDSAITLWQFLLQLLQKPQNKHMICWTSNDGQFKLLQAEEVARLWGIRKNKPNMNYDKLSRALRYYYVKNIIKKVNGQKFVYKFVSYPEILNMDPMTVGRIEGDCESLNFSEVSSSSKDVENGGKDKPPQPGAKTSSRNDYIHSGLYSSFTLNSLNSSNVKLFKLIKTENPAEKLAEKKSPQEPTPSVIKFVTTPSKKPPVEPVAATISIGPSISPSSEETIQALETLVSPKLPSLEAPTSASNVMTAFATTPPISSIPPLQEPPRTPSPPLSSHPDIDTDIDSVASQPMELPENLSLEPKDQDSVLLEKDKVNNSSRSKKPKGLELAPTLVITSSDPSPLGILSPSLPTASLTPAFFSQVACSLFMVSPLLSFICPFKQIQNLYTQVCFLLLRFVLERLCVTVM
As to conditions: protein: recombinant; tags: N-terminal GST; dsDNA, one strand shown. An outline of the steps: as §1

A further assay concerns the target T4, ETV2 (Homo sapiens, UniProt O00321 1-342).
T4 sequence: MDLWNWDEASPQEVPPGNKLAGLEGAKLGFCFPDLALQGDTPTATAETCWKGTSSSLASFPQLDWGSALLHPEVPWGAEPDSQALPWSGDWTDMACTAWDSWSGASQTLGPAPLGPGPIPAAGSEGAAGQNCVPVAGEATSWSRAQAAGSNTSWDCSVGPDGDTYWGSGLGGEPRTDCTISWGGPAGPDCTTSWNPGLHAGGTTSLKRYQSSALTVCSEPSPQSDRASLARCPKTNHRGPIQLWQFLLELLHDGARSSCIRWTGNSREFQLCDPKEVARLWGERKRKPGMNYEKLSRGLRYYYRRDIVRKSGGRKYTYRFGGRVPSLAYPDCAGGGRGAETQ
As to conditions: protein: recombinant; tags: N-terminal GST; dsDNA, one strand shown. An outline of the steps:
as §1

Another assay deals with T5, ELF3 (Homo sapiens, UniProt P78545 1-371).
T5 sequence: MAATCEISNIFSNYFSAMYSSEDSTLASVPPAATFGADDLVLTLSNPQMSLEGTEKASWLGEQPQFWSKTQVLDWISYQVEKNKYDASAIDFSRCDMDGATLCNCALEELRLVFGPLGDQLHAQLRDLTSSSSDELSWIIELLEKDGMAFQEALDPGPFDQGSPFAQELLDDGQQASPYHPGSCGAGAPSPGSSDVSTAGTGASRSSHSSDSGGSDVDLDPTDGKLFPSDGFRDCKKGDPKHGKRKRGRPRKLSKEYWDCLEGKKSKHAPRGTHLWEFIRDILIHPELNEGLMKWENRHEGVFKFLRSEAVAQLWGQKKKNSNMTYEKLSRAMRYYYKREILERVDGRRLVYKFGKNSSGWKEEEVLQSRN
As to conditions: protein: recombinant; tags: N-terminal GST; dsDNA, one strand shown. An outline of the steps: as §1

The target of a further assay is CRX (Homo sapiens, UniProt O43186 1-299). As to conditions: protein: recombinant; tags: N-terminal GST; dsDNA, one strand shown. The method in brief:
as §1

In another assay the target is ETV1 (Homo sapiens, UniProt P50549 1-477). Particulars: protein: recombinant; tags: N-terminal GST; dsDNA, one strand shown. An outline of the steps: as §1
The target of a further assay is T6, ERF (Homo sapiens, UniProt P50548 1-548).
T6 sequence: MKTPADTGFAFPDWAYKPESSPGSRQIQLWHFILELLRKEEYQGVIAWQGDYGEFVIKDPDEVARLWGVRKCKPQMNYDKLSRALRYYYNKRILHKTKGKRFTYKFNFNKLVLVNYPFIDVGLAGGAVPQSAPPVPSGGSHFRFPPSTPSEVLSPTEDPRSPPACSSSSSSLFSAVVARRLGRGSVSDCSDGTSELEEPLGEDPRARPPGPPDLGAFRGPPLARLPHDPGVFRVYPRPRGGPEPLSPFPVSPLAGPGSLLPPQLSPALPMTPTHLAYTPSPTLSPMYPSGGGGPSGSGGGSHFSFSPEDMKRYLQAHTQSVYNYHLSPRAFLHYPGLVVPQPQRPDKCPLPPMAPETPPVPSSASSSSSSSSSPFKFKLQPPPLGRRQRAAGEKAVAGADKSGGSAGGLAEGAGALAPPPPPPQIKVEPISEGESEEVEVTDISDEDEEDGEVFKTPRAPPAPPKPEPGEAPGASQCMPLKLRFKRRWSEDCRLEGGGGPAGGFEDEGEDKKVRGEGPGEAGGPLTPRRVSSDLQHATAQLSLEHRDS
Particulars: protein: recombinant; tags: N-terminal GST; dsDNA, one strand shown. The method in brief:
as §1

A further assay addresses T7, ETV3L (Homo sapiens, UniProt Q6ZN32 1-361).
T7 sequence: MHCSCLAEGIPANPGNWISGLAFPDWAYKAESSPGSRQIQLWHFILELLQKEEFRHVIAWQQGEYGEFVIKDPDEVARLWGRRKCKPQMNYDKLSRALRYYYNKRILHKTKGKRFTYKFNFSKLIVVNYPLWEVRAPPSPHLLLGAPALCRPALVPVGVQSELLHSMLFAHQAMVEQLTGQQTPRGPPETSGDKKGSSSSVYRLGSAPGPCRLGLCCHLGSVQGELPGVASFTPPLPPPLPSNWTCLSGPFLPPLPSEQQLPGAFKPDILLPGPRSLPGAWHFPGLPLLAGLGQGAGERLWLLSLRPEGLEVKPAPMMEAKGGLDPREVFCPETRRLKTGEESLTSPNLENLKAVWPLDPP
As to conditions: protein: recombinant; tags: N-terminal GST; dsDNA, one strand shown. The method in brief:
as §1

A further assay addresses T8, ETS2 (Homo sapiens, UniProt P15036 1-469).
T8 sequence: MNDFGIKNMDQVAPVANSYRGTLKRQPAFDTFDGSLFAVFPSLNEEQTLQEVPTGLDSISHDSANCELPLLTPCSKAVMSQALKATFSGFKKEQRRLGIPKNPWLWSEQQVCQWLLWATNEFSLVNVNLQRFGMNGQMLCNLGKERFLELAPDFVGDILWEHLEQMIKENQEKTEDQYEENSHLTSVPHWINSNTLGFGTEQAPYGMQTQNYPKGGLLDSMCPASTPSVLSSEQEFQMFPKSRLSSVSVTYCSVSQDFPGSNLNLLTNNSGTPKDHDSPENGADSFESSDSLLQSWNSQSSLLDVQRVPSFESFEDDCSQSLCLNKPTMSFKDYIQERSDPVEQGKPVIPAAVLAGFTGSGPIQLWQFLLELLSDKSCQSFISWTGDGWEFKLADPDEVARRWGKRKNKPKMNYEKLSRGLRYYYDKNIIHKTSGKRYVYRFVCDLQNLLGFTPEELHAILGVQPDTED
As to conditions: protein: recombinant; tags: N-terminal GST; dsDNA, one strand shown. The method in brief: as §1

For a further assay, the target named is T9, SPDEF (Homo sapiens, UniProt O95238 1-335).
T9 sequence: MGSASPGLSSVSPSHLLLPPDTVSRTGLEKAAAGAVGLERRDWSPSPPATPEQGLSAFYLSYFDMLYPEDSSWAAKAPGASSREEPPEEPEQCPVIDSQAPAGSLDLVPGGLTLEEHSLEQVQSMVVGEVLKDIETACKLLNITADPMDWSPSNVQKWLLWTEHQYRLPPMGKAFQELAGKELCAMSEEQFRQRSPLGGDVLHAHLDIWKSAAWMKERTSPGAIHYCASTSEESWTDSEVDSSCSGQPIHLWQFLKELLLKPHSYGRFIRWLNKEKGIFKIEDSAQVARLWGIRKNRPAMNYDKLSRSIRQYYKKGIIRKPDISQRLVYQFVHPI
As to conditions: protein: recombinant; tags: N-terminal GST; dsDNA, one strand shown. The method in brief:
as §1

The target of another assay is T10, ETV7 (Homo sapiens, UniProt Q9Y603 1-341).
T10 sequence: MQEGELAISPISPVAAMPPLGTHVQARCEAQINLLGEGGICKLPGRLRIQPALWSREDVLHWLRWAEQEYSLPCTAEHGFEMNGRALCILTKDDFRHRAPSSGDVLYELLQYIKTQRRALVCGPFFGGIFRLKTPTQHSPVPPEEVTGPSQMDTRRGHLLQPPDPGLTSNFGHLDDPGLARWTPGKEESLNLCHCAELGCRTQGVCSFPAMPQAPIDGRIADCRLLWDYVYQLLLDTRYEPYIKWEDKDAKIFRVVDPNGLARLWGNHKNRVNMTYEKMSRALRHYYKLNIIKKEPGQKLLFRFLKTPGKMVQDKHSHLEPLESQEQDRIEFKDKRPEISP
Particulars: protein: recombinant; tags: N-terminal GST; dsDNA, one strand shown. An outline of the steps:
as §1

In the next assay the target is T11, ELF5 (Homo sapiens, UniProt Q9UKW6-2 1-255).
T11 sequence: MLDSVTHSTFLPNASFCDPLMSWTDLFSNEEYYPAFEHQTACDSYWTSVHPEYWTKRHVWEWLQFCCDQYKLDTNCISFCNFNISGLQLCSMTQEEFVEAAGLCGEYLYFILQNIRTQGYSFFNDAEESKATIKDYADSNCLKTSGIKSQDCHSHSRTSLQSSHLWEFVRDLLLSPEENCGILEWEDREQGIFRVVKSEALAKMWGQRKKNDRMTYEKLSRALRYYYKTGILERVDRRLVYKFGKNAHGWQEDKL
Particulars: protein: recombinant; tags: N-terminal GST; dsDNA, one strand shown. The method in brief:
as §1

In another assay the target is T12, ETV3 (Homo sapiens, UniProt P41162-2 1-143).
T12 sequence: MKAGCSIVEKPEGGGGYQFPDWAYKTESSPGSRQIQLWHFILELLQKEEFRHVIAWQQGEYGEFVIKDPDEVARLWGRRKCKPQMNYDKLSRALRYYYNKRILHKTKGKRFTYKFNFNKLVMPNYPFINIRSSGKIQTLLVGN
Particulars: protein: recombinant; tags: N-terminal GST; dsDNA, one strand shown. The method in brief:
as §1

For the next assay, the target named is ETV6 (Homo sapiens, UniProt P41212 1-452). Particulars: protein: recombinant; tags: N-terminal GST; dsDNA, one strand shown. An outline of the steps: as §1
Chain of ETV6 (P41212 whole entry): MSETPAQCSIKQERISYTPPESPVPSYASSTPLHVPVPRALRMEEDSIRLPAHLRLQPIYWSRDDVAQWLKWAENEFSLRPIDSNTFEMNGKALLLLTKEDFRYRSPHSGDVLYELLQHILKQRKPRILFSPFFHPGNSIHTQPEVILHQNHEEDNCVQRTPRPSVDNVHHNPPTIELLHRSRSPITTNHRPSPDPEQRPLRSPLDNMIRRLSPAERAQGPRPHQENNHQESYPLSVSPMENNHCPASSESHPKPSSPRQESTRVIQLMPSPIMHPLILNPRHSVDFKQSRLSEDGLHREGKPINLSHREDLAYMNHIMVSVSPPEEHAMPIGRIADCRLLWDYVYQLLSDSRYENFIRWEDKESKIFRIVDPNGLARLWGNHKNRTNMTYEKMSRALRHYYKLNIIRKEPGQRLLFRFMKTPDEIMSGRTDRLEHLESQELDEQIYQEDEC

Chain of HSF1 (Q00613 whole entry): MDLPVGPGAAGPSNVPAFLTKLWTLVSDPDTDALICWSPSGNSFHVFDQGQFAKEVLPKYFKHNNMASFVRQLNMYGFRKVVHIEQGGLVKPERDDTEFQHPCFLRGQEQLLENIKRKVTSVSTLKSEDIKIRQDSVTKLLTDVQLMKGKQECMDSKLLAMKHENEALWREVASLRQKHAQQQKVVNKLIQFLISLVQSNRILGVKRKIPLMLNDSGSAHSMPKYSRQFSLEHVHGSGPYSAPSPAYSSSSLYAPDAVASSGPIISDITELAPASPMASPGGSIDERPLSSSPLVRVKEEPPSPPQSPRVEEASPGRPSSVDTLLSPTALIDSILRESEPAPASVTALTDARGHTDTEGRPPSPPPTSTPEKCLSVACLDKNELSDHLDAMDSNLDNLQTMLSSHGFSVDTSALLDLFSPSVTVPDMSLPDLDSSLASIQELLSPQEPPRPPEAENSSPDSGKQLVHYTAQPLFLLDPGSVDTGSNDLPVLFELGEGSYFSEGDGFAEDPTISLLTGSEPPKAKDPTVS
Chain of CRX (O43186 whole entry): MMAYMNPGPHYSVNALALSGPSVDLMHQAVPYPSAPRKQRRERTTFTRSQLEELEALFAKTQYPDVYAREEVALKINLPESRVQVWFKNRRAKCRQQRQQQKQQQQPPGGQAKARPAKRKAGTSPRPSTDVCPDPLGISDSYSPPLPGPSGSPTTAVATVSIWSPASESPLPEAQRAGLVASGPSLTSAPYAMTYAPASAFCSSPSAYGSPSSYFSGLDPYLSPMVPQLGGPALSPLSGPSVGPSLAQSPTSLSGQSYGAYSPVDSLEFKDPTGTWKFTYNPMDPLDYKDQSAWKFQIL
Chain of ELF4 (Q99607 whole entry): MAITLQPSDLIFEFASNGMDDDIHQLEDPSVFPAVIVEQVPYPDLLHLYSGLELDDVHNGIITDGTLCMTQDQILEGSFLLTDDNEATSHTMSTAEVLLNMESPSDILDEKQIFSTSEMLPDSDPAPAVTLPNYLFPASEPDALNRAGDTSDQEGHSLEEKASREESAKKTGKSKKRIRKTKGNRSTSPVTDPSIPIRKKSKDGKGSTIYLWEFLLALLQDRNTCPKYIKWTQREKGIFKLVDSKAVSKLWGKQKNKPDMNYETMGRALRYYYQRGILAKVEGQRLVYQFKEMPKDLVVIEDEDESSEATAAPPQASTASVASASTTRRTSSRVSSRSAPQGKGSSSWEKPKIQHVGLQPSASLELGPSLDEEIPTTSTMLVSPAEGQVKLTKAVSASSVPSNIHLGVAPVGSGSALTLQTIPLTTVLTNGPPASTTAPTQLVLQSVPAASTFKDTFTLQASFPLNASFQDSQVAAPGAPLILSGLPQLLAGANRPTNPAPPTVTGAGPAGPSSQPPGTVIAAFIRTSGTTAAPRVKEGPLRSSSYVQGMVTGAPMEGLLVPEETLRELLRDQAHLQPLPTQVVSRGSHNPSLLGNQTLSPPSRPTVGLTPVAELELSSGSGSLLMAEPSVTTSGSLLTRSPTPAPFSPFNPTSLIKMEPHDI
Chain of ETV5 (P41161 whole entry): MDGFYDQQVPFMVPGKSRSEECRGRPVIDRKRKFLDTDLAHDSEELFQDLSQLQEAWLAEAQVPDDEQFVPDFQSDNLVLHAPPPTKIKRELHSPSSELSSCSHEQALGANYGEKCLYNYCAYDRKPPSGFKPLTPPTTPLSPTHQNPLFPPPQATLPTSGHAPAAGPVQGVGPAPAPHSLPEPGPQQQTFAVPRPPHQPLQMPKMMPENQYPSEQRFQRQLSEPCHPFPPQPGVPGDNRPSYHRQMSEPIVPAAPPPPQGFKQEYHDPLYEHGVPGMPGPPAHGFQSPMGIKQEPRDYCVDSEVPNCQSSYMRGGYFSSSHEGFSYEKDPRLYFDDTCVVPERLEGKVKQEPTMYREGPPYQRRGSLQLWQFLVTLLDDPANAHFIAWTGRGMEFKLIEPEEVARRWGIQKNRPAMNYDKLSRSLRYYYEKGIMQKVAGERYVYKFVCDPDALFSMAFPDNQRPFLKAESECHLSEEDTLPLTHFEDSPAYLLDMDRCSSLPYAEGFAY
Chain of ETV1 (P50549 whole entry): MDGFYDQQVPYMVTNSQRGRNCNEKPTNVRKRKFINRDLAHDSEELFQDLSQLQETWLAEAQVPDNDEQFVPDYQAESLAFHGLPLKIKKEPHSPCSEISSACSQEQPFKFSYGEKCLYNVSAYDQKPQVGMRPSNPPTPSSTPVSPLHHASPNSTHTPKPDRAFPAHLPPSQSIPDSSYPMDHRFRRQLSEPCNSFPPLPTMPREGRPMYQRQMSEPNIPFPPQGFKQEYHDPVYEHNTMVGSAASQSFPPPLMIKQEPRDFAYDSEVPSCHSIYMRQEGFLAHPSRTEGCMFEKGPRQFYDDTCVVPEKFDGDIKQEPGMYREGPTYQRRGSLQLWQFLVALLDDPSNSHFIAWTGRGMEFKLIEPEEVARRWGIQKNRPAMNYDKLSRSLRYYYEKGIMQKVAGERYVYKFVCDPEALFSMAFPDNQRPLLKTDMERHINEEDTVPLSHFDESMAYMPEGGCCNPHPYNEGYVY

On to ATTGTA, for which the binding signal was 1.19 fold enrichment (6-mer frequency, TF over GST control) with FEV; 1.19 fold enrichment (6-mer frequency, TF over GST control) in the assay with ETV5; 1.16 fold enrichment (6-mer frequency, TF over GST control) with HSF1; 1.18 fold enrichment (6-mer frequency, TF over GST control) with SPIC; 1.24 fold enrichment (6-mer frequency, TF over GST control) with ELF4; 1.21 fold enrichment (6-mer frequency, TF over GST control) in the assay with ELK4. Further, the binding signal with ETV2 was 1.29 fold enrichment (6-mer frequency, TF over GST control); in the assay with ELF3, 1.17 fold enrichment (6-mer frequency, TF over GST control); with CRX it was 1.28 fold enrichment (6-mer frequency, TF over GST control); in the assay with ETV1, 1.21 fold enrichment (6-mer frequency, TF over GST control); with ERF it was 1.27 fold enrichment (6-mer frequency, TF over GST control); in the assay with ETV3L, 1.28 fold enrichment (6-mer frequency, TF over GST control). The binding signal with ETS2 is 1.17 fold enrichment (6-mer frequency, TF over GST control); in the assay with SPDEF, 1.18 fold enrichment (6-mer frequency, TF over GST control); with ETV7 it was 1.28 fold enrichment (6-mer frequency, TF over GST control); in the assay with ELF5 it was 1.21 fold enrichment (6-mer frequency, TF over GST control); with ETV3 it was 1.26 fold enrichment (6-mer frequency, TF over GST control); with ETV6 it was 1.27 fold enrichment (6-mer frequency, TF over GST control).
